Test results as given in PubChem BioAssay AID1159580 (chemical genetic matrix, 2015).
Screen size: about 5,500 compounds; about 2,000 (36%) were called active. Another 18% or so got no clear call; they are omitted. Cut-off read from the data, not from the text of the source: active = normalized growth mostly below about 0.91 (no sharp cut-off); inconclusive = no clear call, values can overlap the other calls; inactive = mostly above about 0.92. This is one part of the list.

Test: chemical genetic growth profiling, strain panel (AID 1159580);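 note: tested at 20 µM; growth read once vehicle control cultures reached saturation at 30 °C; 1 = growth at the plate median or of vehicle wells; lower values mean less growth of the strain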
Details: growth OD

Measured: normalized growth

Cc1ncc([N+](=O)[O-])n1CCO
inactive: S. cerevisiae deletion strains, locus YJR075W, strain HOC1, hits give low values 1.01 | S. cerevisiae deletion strains, locus YKL009W, strain mrt4, hits give low values 0.969 | S. cerevisiae deletion strains, locus YKL068W, hits give low values 0.99 | S. cerevisiae deletion strains, locus YKL085W, strain MDH1 (second series), hits give low values 0.985 | S. cerevisiae deletion strains, locus YKL085W, strain MDH1, hits give low values 0.985 | S. cerevisiae deletion strains, locus YKL160W, strain elf1, hits give low values 0.955 | S. cerevisiae deletion strains, locus YKL190W, strain CNB1, hits give low values 0.99 | S. cerevisiae deletion strains, locus YKR001C, strain vps1, hits give low values 1 | S. cerevisiae deletion strains, locus YKR026C, strain gcn3, hits give low values 0.984 | S. cerevisiae deletion strains, locus YKR091W, strain srl3, hits give low values 0.962 | S. cerevisiae deletion strains, locus YLL001W, strain dnm1, hits give low values 0.926 | S. cerevisiae deletion strains, locus YLL026W, hits give low values 0.977 | S. cerevisiae deletion strains, locus YLL041C, strain sdh2, hits give low values 0.98 | S. cerevisiae deletion strains, locus YLR027C, strain aat2, hits give low values 0.98 | S. cerevisiae deletion strains, locus YLR039C, strain RIC1, hits give low values 0.972 | S. cerevisiae deletion strains, locus YLR058C, strain SHM2, hits give low values 0.97 | S. cerevisiae deletion strains, locus YLR102C, strain apc9, hits give low values 0.991 | S. cerevisiae deletion strains, locus YLR113W, strain HOG1, hits give low values 1.05 | S. cerevisiae deletion strains, locus YLR221C, strain rsa3, hits give low values 0.941 | S. cerevisiae deletion strains, locus YLR258W, strain gsy2, hits give low values 0.988 | S. cerevisiae deletion strains, locus YLR262C, strain YPT6 (second series), hits give low values 0.964 | S. cerevisiae deletion strains, locus YLR262C, strain YPT6, hits give low values 0.907 | S. cerevisiae deletion strains, locus YLR268W, strain sec22, hits give low values 1.08 | S. cerevisiae deletion strains, locus YLR320W, strain mms22, hits give low values 0.948 | S. cerevisiae deletion strains, locus YLR330W, strain CHS5, hits give low values 0.987 | S. cerevisiae deletion strains, locus YLR342W, strain FKS1 (second series), hits give low values 0.982 | S. cerevisiae deletion strains, locus YLR342W, strain FKS1, hits give low values 0.978 | S. cerevisiae deletion strains, locus YLR357W, strain rsc2, hits give low values 0.973 | S. cerevisiae deletion strains, locus YLR370C, strain arc18, hits give low values 0.972 | S. cerevisiae deletion strains, locus YLR371W, strain rom2, hits give low values 0.975 | S. cerevisiae deletion strains, locus YLR384C, strain iki3, hits give low values 0.982 | S. cerevisiae deletion strains, locus YLR418C, strain cdc73, hits give low values 0.991 | S. cerevisiae deletion strains, locus YML016C, strain PPZ1, hits give low values 0.986 | S. cerevisiae deletion strains, locus YML032C, strain rad52, hits give low values 1.01 | S. cerevisiae deletion strains, locus YML120C, strain ndi1, hits give low values 0.942 | S. cerevisiae deletion strains, locus YML124C, strain tub3, hits give low values 0.984 | S. cerevisiae deletion strains, locus YMR058W, strain fet3, hits give low values 0.983 | S. cerevisiae deletion strains, locus YMR078C, strain ctf18, hits give low values 0.976 | S. cerevisiae deletion strains, locus YMR125W, strain sto1, hits give low values 0.958 | S. cerevisiae deletion strains, locus YMR129W, hits give low values 0.98 | S. cerevisiae deletion strains, locus YMR205C, strain PFK2, hits give low values 0.936 | S. cerevisiae deletion strains, locus YMR223W, strain ubp8, hits give low values 0.952 | S. cerevisiae deletion strains, locus YMR231W, strain pep5, hits give low values 0.986 | S. cerevisiae deletion strains, locus YMR263W, strain SAP30, hits give low values 0.995 | S. cerevisiae deletion strains, locus YMR307W, strain GAS1, hits give low values 0.976 | S. cerevisiae deletion strains, locus YNL067W, strain RPL9B, hits give low values 0.994 | S. cerevisiae deletion strains, locus YNL071W, strain lat1, hits give low values 0.978 | S. cerevisiae deletion strains, locus YNL128W, strain TEP1, hits give low values 0.951 | S. cerevisiae deletion strains, locus YNL153C, strain GIM3, hits give low values 1.01 | S. cerevisiae deletion strains, locus YNL183C, strain NPR1, hits give low values 1.03 | S. cerevisiae deletion strains, locus YNL209W, strain ssb2, hits give low values 0.974 | S. cerevisiae deletion strains, locus YNL233W, strain BNI4, hits give low values 1.02 | S. cerevisiae deletion strains, locus YNL248C, strain rpa49, hits give low values 0.981 | S. cerevisiae deletion strains, locus YNL250W, strain rad50, hits give low values 0.975 | S. cerevisiae deletion strains, locus YNL271C, strain bni1, hits give low values 0.989 | S. cerevisiae deletion strains, locus YNL298W, strain CLA4, hits give low values 0.992 | S. cerevisiae deletion strains, locus YNL307C, strain MCK1, hits give low values 0.989 | S. cerevisiae deletion strains, locus YNL322C, strain KRE1 (second series), hits give low values 0.974 | S. cerevisiae deletion strains, locus YNL322C, strain KRE1, hits give low values 0.986 | S. cerevisiae deletion strains, locus YNR049C, strain mso1, hits give low values 0.96 | S. cerevisiae deletion strains, locus YNR052C, strain pop2, hits give low values 0.989 | S. cerevisiae deletion strains, locus YOL006C, strain TOP1, hits give low values 1 | S. cerevisiae deletion strains, locus YOL012C, strain htz1 0.99 | S. cerevisiae deletion strains, locus YOL147C, strain pex11, hits give low values 0.986 | S. cerevisiae deletion strains, locus YOR001W, strain rrp6, hits give low values 1 | S. cerevisiae deletion strains, locus YOR061W, strain CKA2, hits give low values 0.967 | S. cerevisiae deletion strains, locus YOR069W, strain VPS5, hits give low values 0.989 | S. cerevisiae deletion strains, locus YOR070C, strain gyp1, hits give low values 0.987 | S. cerevisiae deletion strains, locus YOR080W, strain dia2, hits give low values 0.977 | S. cerevisiae deletion strains, locus YOR083W, strain WHI5, hits give low values 0.954 | S. cerevisiae deletion strains, locus YOR106W, strain vam3, hits give low values 0.937 | S. cerevisiae deletion strains, locus YOR136W, strain idh2, hits give low values 0.984 | S. cerevisiae deletion strains, locus YOR144C, strain elg1, hits give low values 0.989 | S. cerevisiae deletion strains, locus YOR184W, strain ser1, hits give low values 0.998 | S. cerevisiae deletion strains, locus YOR231W, strain MKK1, hits give low values 1.06 | S. cerevisiae deletion strains, locus YOR265W, strain rbl2, hits give low values 0.985 | S. cerevisiae deletion strains, locus YOR270C, strain vph1, hits give low values 0.958 | S. cerevisiae deletion strains, locus YOR290C, strain snf2, hits give low values 0.91 | S. cerevisiae deletion strains, locus YOR316C, strain cot1, hits give low values 0.992 | S. cerevisiae deletion strains, locus YPL051W, strain arl3, hits give low values 0.978 | S. cerevisiae deletion strains, locus YPL055C, strain LGE1, hits give low values 0.974 | S. cerevisiae deletion strains, locus YPL078C, strain atp4, hits give low values 0.959 | S. cerevisiae deletion strains, locus YPL106C, strain sse1, hits give low values 0.943 | S. cerevisiae deletion strains, locus YPL240C, strain hsp82, hits give low values 0.983 | S. cerevisiae deletion strains, locus YPL241C, strain CIN2, hits give low values 0.982 | S. cerevisiae deletion strains, locus YPL256C, strain CLN2, hits give low values 1.1 | S. cerevisiae deletion strains, locus YPR119W, strain clb2, hits give low values 0.992 | S. cerevisiae deletion strains, locus YPR141C, strain kar3, hits give low values 0.982 | S. cerevisiae deletion strains, locus YPR163C, strain tif3, hits give low values 0.987 | S. cerevisiae deletion strains, locus YPR167C, strain met16, hits give low values 0.998 | S. cerevisiae deletion strains, strain wtn01, hits give low values 1.02 | S. cerevisiae strains, strain wild type, hits give low values 0.98
